RORgamma inh – ROR gamma (mouse) transcription inhibition | Drosophila S2 Gal4-RORgamma UAS-luciferase reporter, 20 h | Potency, µM (top dose mostly 53.6 µM), without a hit: at the highest dose activity change, negative = inhibition, usual class: inhibitors | actives 5.4% (n = 310,000); further: potency means the concentration at half of the fitted maximal effect; nearly all actives have a fitted effect of over 60% in size
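Stable Schneider cell line, Gal4 DNA-binding domain fused to ROR gamma, UAS-luciferase. Cmpd 1 hr RT → CuSO4 700 uM final → 20 hr RT → luciferase reagent 10 min → luminescence.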
ELG1 repair inh – inhibitors of ELG1-dependent DNA repair in HEK293T cells; HEK293T ELG1-luciferase reporter, luminescence, 16 h; DNA damage induced by 5-fluorouridine; actives 2.3% (n = 330,000); Potency, µM (titrated, usually from 46.1 µM), without a hit: at the highest dose activity change, negative = inhibition, actives largely listed as inhibitors; AID 504467; further: potency means the concentration at half of the fitted maximal effect; nearly all actives have a fitted effect of over 55% in size
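HEK293T cells expressing luciferase-tagged ELG1 (2,000/well) received 5-Fluorouridine plus compound or DMSO for 16 hr at 37 °C. Luciferase was read by ONE-Glo luminescence after 30 min at room temperature.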
B2AR arrestin – beta2AR (human) beta-arrestin recruitment activity; beta-arrestin recruitment to beta2AR, cell-based reporter; Potency, µM (titrated, usually from 46.1 µM), for the others: at the top dose activation, usual class: activators; actives 0.02% (n = 330,000);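 further: potency means the concentration at half of the fitted maximal effect; 0% = DMSO controls and full agonism = EC100 isoproterenol or metaproterenol; nearly all actives have a fitted effect of over 65% in size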
Gal4-VP16 FLuc – Gal4-VP16 reporter inhibition counter-screen; Drosophila S2 Gal4-VP16 UAS-luciferase, luminescence, 20 h; Potency, µM (highest dose often 53.6 µM), for the others: top-dose activity, negative = inhibition, hits mostly inhibitors; actives 3.5% (n = 310,000);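 further: Gal4-VP16 expression switched on by copper sulfate through the metallothionein promoter; potency means the concentration at half of the fitted maximal effect; nearly all actives have a fitted effect of over 50% in size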
TSHR antagonist – antagonists of human thyroid stimulating hormone receptor; TSHR-expressing cells, TSH-stimulated cAMP HTRF, 2 h; hits give low values; activity change, negative = inhibition, % at 11.5 µM; actives 0.2% (n = 330,000); AID 504810;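 active means activity change below a set negative limit, meaning inhibition stronger than a set level, cut at about -70% in these data; inconclusive means activity change between two set negative limits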
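Cell-based HTRF cAMP assay; TSHR cells + compound, TSH EC80 (4nM final), 2 h, 37 deg C. Lysis with anti-cAMP cryptate and cAMP-d2, 30 min RT, read 665/620 nm.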
The depositor's hits bear a star; ? = inconclusive; . = no result shown; [ ] = remark or other dose. Only some compounds are listed: those with a hit (about 7.5% of all), similar ones and a draw of the others. Unless noted, the call rests on the fitted dose curve; in most records, active means well fitted curve in the direction sought with a large enough effect; inconclusive means small, poorly fitted or top-dose-only effect, or another doubt; inactive means no such curve, though single readings can be large; an effect the other way counts as inactive or inconclusive. Unless noted, on the % scale 0 is the no-effect control and ±100 the full control effect.

SMILES	RORgamma inh	ELG1 repair inh	B2AR arrestin	Gal4-VP16 FLuc	TSHR antagonist
CNC(=S)N/N=C(\C)c1cccc(C(F)(F)F)c1	1.1µM*	15%	?	3.5µM*	5
C=C1c2cccc(OC)c2O[C@H](C(=O)OCC)[C@@H]1CCC(C)C	36%	.	.	4%	.
CCN(CC)CCN1C(=O)C2C(C(=O)Nc3cccc(C)c3)C3C=CC2(O3)C1C(=O)NC1CCCC(C)C1C (centres undefined)	-8%	0%	0%	3%	-12
CCN(CC)C(=O)CSc1nc2c(sc(=S)n2CC)c(=O)n1-c1ccccc1	0%	?	0%	-8%	-6
O=C(N/N=C/c1ccncc1)c1cccc(S(=O)(=O)Nc2ccc(Cl)cc2)c1	-14%	0%	0%	-6%	-4
Cc1sc(NC(=O)CSc2nnc(CCNC(=O)c3cccs3)n2C)nc1-c1ccccc1	12%	16µM*	0%	-6%	-6
COc1ccc(Cl)cc1NC(=S)NCCSc1ccc(C)cc1	6.3µM*	-2%	-1%	5µM*	-2
COc1ccc(C(=O)NC(=S)Nc2ccccc2N2CCCCC2)cc1[N+](=O)[O-]	?	-29%	4%	1µM*	8
CC(C)CN(C(=O)CCCc1nc2ccccc2c(=O)[nH]1)c1c(N)n(Cc2ccccc2)c(=O)[nH]c1=O	.	?	0%	.	8
S=C1NCN(Cc2cccnc2)CN1c1cccc(Cl)c1	-12%	-15%	-1%	3%	5
C1=C(c2ccc(-c3ccccc3)cc2)Nc2ncnn2C1c1ccco1 (centres undefined)	11µM*	?	0%	?	2
O=C(CSc1nnnn1-c1ccccc1)NCC1(N2CCOCC2)CCCCC1	.	0%	-1%	.	-10
Cc1csc(NC(=S)NC(=O)c2ccccc2)n1	2µM*	?	?	3.2µM*	7
COc1cc(OC)cc(C(=O)NC(=S)NCCc2ccccc2)c1	0.71µM*	6%	-1%	0.63µM*	-10
CCc1ccc(OCC(=O)NNC(=S)NC(=O)C2CCCCC2)c(Br)c1	10µM*	?	0%	-22%	3
CCC(=O)NCCNc1nc2cc(C)cc(C)c2cc1C#N	-25%	?	0%	2%	-3
CCCCCCNc1nc(-c2ccc(OC)cc2)c(CCC(=O)O)s1	?	5%	0%	16µM*	8
Nc1ccccc1N=c1ssnc1Cl	-40%	-1%	0%	-20%	18
Cc1cc(N2CCN(C(=O)c3cccs3)CC2)c(F)cc1[N+](=O)[O-]	?	?	4%	?	3
Cc1nnsc1C(=O)NC1CCCc2c1cnn2-c1ccc(F)cc1F (centres undefined)	?	-4%	0%	7.1µM*	-32
COc1cc(-c2ncc3ccccn23)cc(OC)c1OC	4%	-13%	0%	-4%	3
COC(=O)NC(c1ccc2ccccc2c1)C(C(C)=O)C(=O)OC (centres undefined)	-9%[10 µM]	.	.	-7%[10 µM]	.
CC(=O)c1c(COC(=O)c2ccncc2)nc2ccccc2[n+]1[O-]	11µM*	18%	0%	?	-39
Cc1ccc(-c2cccc(NC(=O)C3C(C(=O)O)[C@@H]4C=C[C@H]3C4)c2)o1 (some centres undefined)	35%	8%	0%	-1%	-7
COc1ccc(-n2ncc(C(=O)N3CCN(c4ccc(F)cc4)CC3)c2C)cc1	29%	21µM*	0%	0%	-4
SMILES	RORgamma inh	ELG1 repair inh	B2AR arrestin	Gal4-VP16 FLuc	TSHR antagonist
COc1cccc(C2C=C(c3cccs3)Nc3ncnn32)c1OC (centres undefined)	11µM*	8%	0%	?	11
COCCCNC(=S)N1CCN(c2nc(C)nc3sc4c(c23)CCCC4)CC1	?	21µM*	1%	-9%	-2
O=C(NC1CC1)[C@@H]1CSC2c3ccccc3C(=O)N21 (some centres undefined)	-8%	11%	0%	-1%	11
O=C(Cn1ncc(Cl)c(Cl)c1=O)NC1CCCCC1	.	?	0%	.	27
c1ccc2[nH]ccc2c1	9%	.	.	-2%	.
COc1ccc(-c2cc(C(=O)OC(C)C(=O)Nc3c(C)n(C)n(-c4ccccc4)c3=O)c3ccccc3n2)cc1 (centres undefined)	20%	15µM*	0%	-21%	-18
C#CC(C)OC(=O)Nc1cccc(Cl)c1 (centres undefined)	?	.	.	3%	.
CC(C)(C)OC(=O)N1CCN(C(=O)c2[nH]cnc2C(=O)N[C@@H](Cc2ccccc2)C(=O)OCc2ccccc2)CC1	11µM*	-13%	-1%	?	-37
CCNc1nc(=S)nc(NC(C)C)[nH]1	10µM*	6%	-1%	13µM*	23

Assay outcomes: PubChem, National Center for Advancing Translational Sciences (NCATS)
